Here are results for 25 compounds from PubChem BioAssay.

Structures are written as SMILES. Some of the results follow. Calls of active or inactive are those of the source.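 How the source made its calls, unless noted: active means reconfirmed compounds whose average cytotoxicity reaches 50% or more; inactive means the rest.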

Sequence of Tumor necrosis factor receptor superfamily member 10B (Homo sapiens) (O14763 whole entry, looked up): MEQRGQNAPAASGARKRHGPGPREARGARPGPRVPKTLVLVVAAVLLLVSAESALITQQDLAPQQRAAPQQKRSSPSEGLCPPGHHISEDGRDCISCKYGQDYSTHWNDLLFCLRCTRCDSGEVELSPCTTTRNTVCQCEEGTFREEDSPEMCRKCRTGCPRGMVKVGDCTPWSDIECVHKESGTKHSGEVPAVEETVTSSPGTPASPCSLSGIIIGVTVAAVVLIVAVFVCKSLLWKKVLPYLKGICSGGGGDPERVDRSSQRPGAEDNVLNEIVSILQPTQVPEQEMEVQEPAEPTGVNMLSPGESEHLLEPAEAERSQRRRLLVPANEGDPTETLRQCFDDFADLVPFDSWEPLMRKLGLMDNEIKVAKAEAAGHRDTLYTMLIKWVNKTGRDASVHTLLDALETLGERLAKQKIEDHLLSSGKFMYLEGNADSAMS
Sequence of Sentrin-specific protease 6 (Homo sapiens) (Q9GZR1 628-1112 limits assumed): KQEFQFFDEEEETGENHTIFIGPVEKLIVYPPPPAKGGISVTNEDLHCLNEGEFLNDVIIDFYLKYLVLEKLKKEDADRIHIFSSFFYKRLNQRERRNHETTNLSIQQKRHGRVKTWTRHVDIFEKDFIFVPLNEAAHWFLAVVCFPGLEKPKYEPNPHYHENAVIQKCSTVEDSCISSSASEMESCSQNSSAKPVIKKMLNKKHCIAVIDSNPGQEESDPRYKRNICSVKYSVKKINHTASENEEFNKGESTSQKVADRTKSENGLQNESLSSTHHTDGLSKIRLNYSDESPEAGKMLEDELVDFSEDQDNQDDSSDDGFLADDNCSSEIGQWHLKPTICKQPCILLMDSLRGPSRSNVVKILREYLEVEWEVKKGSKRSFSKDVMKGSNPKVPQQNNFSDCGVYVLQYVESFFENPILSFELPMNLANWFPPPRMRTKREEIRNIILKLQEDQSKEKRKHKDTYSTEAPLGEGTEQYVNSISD

System in the first test: not listed separately
The test is described as follows: PPC-1 cell viability loss – ATP content luminescence, cytotoxicity control for TRAIL apoptosis potentiator project, confirmation (AID 1447).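 Further: 0% = DMSO-treated cells and 100% = wells holding medium but no cells.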 The note with it: PPC-1 viability, ATPlite luminescence, overnight; at 5 µM; stronger effect = higher value.
For `Cc1ccc(-n2nc3cc(C)c(NC(=O)c4cccnc4)cc3n2)cc1`, the cytotoxicity was 34.7% (inactive).
In the case of `COC(=O)c1nc(NC(=O)c2ccc(Cl)cc2)n[nH]1`, the cytotoxicity was 12.1% (inactive).
The same measure, in the same setting: with `CS(=O)(=O)N1CCN(C(=O)c2cc3ccccc3oc2=O)CC1` the figure was 9.4% (inactive).
Same read-out and setting: the same measure for `CCCCCCCCn1c2c(c(=N)c3c1CCC3)CCCC2`: 42.7% (inactive); for `Cc1cc(C)nc(Nc2n[nH]c(-c3ccccc3N)n2)n1`: 37.6% (inactive).
For the compound `CCOC(=O)C1C(=O)OC2(CCCC2)C1C(=O)OCC` (stereo not given), the cytotoxicity was -4.2% (inactive).
For `Cn1c(C(=O)NCCCN2CCN(c3cccc(Cl)c3)CC2)cc2c(=O)n(C)c3ccccc3c21`, the cytotoxicity is 15% (inactive).
Same read-out and setting: with `CNC(=O)CSc1nnc(CCc2ccccc2)n1-c1ccccc1` the figure was 0.9% (inactive).
The same measure, in the same setting: with `CCOc1ccc(NC(=O)NNC(=O)c2ccc(Cl)cc2Cl)cc1` the figure was -11.6% (inactive).
In the case of `CCOc1ccc(-c2ccc(SCC(=O)N3CCOCC3)nn2)cc1`, the cytotoxicity is 57.7% (active).
Turning to `COc1ccc(C2C(C#N)=C(/N=C/N3CCOCC3)OC3=C2C(=O)CC(C)(C)C3)cc1OC` (stereo not given), the cytotoxicity was 2.1% (inactive).
Still for that read-out and setting: the same measure for `c1ccc2cc3c(NCCN4CCOCC4)ccnc3cc2c1`: 18% (inactive); for `COc1ccc(-c2cc(C(=O)n3cnc4ccccc43)c3ccccc3n2)cc1`: 33.1% (inactive).
On the same count and under the same terms, with `Cc1ccc(NC(=O)CS(=O)CC(=O)N(c2ccccc2)C(C)C(=O)NC2CCCC2)cc1` (stereo not given) the figure was 14.8% (inactive); with `Cc1nc(-c2ccc(Cl)cc2)sc1C(=O)NN`, 57.2% (active).
In the case of `O=C(c1ccc(F)cc1)n1c(=S)nc2ccccn21`, the cytotoxicity was 81.2% (active).
The same measure, in the same setting: with `CC(Nc1nc(N2CCCC2)nc2ccccc12)c1ccccc1` (stereo not given) the figure was 8.3% (inactive); with `O=C(O)CCCC(=O)Nc1ccccc1-n1ccnc1`, -3.3% (inactive); with `Cc1cc2c(=O)n(C)c(SCC(=O)c3cc4ccccc4o3)nc2s1`, -5.6% (inactive).
Same read-out and setting: with `O=C(Nc1cccc(O)c1)c1ccc(C(=O)c2ccccc2)o1` the figure was 18.6% (inactive); with `O=C(NCC12CC3CC(C1)CC(CNC(=O)N1CCCC1)(C3)C2)N1CCCC1`, -1.2% (inactive); with `COc1ccc(C(=O)/C=C/Nc2ccccn2)cc1`, 76.8% (active).

System in the next test: not listed separately
Briefly: lowers stimulated NF-kB luciferase signal in Jurkat – cell-based, luminescence, single concentration, T-cell NF-kB inhibitor project, confirmation (AID 435020;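 active means inhibition reaching about 45% at 4 µM in either replicate, limit read from the data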;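 further: plate controls were PMA/ionomycin stimulated DMSO wells for no effect and unstimulated DMSO wells for full effect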). The note with it: PMA/ionomycin-induced, 16 h, at 4 µM, stronger effect = higher value.
As usually defined, the inhibition is the drop in the measured response relative to a control, in per cent. With `C=CCn1c(C)cc(C2=NNC(=NCC)SC2)c1C`, the inhibition was 67.5% (active).
The same measure, in the same setting: the same measure for `O=C(CN1C(=O)c2ccccc2S1(=O)=O)N1CCc2ccccc21`: 34.6% (inactive); for `O=C(O)c1ccc(N/N=C/c2cn(-c3ccccc3)nc2-c2cccs2)cc1`: -14.3% (inactive).
Same read-out and setting: with `CCCCCCCCn1c2c(c(=N)c3c1CCC3)CCCC2` the figure was 75.5% (active); with `O=C(c1ccc(F)cc1)n1c(=S)nc2ccccn21`, -90.8% (inactive); with `COc1ccc(C(=O)/C=C/Nc2ccccn2)cc1`, -78.9% (inactive).

The target of a further test is Sentrin-specific protease 8 (Homo sapiens) (UniProt Q96LD8). Briefly: human SENP8 peptidase blockers, hit retest – biochemical, luminescence, single concentration, confirmation (AID 488912;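 active means mean inhibition across replicates above about 50%, limit read from the data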). The note with it: Recombinant SENP8, Z-RLRGG-aminoluciferin luminescence, 60 min; at 12.5 µM; stronger effect = higher value.
Sequence of Sentrin-specific protease 8 (Homo sapiens) (Q96LD8 whole entry, looked up): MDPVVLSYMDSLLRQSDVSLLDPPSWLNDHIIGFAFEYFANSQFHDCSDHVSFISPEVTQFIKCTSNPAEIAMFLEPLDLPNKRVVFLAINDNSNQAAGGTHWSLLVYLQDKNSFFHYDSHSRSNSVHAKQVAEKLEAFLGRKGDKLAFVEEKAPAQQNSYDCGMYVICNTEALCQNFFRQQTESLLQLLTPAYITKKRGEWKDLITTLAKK
For `C=CCn1c(C)cc(C2=NNC(=NCC)SC2)c1C`, the inhibition is -3.3% (inactive).
Same read-out and setting: the same measure for `O=C(c1ccc(F)cc1)n1c(=S)nc2ccccn21`: 16.3% (inactive).
Still for that read-out and setting: the same measure for `COc1ccc(C(=O)/C=C/Nc2ccccn2)cc1`: 97.4% (active).

A further test has as its target Sentrin-specific protease 6 (Homo sapiens) (UniProt Q9GZR1). The test is described as follows: inhibition of human SENP6 catalytic domain – biochemical, luminescence, single concentration, confirmation (AID 488915;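 active means mean inhibition above about 50% in the one-dose retest, limit read from the data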). The note with it: recombinant SENP6, Z-RLRGG-aminoluciferin luminescence; at 12.5 µM; stronger effect = higher value.
As to `C=CCn1c(C)cc(C2=NNC(=NCC)SC2)c1C`, the inhibition is 1% (inactive).
On the same count and under the same terms, the same measure for `O=C(c1ccc(F)cc1)n1c(=S)nc2ccccn21`: 14.2% (inactive); for `COc1ccc(C(=O)/C=C/Nc2ccccn2)cc1`: 98% (active).

The target in the next test is Sentrin-specific protease 7 (Homo sapiens) (UniProt Q9BQF6). The test is described as follows: human SENP7 peptidase blockers, hit retest – biochemical, luminescence, single concentration, confirmation (AID 488917;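 active means mean inhibition above about 50% in the one-dose retest, limit read from the data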). The note with it: recombinant SENP7, Z-RLRGG-aminoluciferin luminescence, 40 min; at 12.5 µM; stronger effect = higher value.
Sequence of Sentrin-specific protease 7 (Homo sapiens) (Q9BQF6 706-1050 limits assumed): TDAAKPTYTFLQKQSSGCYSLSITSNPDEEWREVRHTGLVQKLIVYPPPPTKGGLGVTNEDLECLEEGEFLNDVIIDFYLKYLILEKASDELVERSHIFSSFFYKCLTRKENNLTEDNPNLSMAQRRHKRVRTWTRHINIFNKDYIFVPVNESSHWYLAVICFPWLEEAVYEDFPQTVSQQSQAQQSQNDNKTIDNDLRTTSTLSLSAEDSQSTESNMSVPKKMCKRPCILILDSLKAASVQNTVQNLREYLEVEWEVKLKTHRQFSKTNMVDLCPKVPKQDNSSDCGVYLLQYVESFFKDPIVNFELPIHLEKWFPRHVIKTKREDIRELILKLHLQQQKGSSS
As for `C=CCn1c(C)cc(C2=NNC(=NCC)SC2)c1C`, the inhibition was 8% (inactive).
Same read-out and setting: the same measure for `O=C(c1ccc(F)cc1)n1c(=S)nc2ccccn21`: 50.1% (active); for `COc1ccc(C(=O)/C=C/Nc2ccccn2)cc1`: 102% (active).

The target in the next test is Caspase-3 (Homo sapiens) (UniProt P42574). The test is described as follows: human caspase-3 activity blockade, out-of-family – biochemical, single concentration, selectivity assay for SENP inhibitor project, confirmation (AID 488918;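 active means mean inhibition above about 50%, limit read from the data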;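 further: plate controls were enzyme with DMSO for no effect and wells without caspase-3 for full effect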). The note with it: purified caspase-3, Z-DEVD-aminoluciferin luminescence, 60 min; at 12.5 µM; stronger effect = higher value.
Sequence of Caspase-3 (Homo sapiens) (P42574 28-227 limits assumed): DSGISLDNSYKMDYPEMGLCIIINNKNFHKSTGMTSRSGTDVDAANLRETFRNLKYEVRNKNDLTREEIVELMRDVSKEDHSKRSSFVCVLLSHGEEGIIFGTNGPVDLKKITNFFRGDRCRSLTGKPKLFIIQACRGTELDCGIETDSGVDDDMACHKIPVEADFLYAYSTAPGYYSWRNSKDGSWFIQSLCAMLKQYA
Consider `C=CCn1c(C)cc(C2=NNC(=NCC)SC2)c1C`, for which the inhibition is 1.7% (inactive).
The same measure, in the same setting: with `O=C(c1ccc(F)cc1)n1c(=S)nc2ccccn21` the figure was 19.5% (inactive).
Turning to `COc1ccc(C(=O)/C=C/Nc2ccccn2)cc1`, the inhibition is 97% (active).

System in a further test: not listed separately
Briefly: Ultra-Glo luciferase signal interference – biochemical, single concentration, SENP8 reaction pre-completed, artefact control for SENP inhibitor project, confirmation (AID 488919;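 active means mean inhibition above about 50% when retested at one dose, limit read from the data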;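 further: plate controls were DMSO wells with completed reaction for no effect and substrate without enzyme for full effect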). The note with it: Pre-incubated SENP8/Z-RLRGG-aminoluciferin, luciferase luminescence interference; at 12.5 µM; stronger effect = higher value.
Regarding `C=CCn1c(C)cc(C2=NNC(=NCC)SC2)c1C`, the inhibition is -1% (inactive).
Still for that read-out and setting: the same measure for `O=C(c1ccc(F)cc1)n1c(=S)nc2ccccn21`: -9.8% (inactive).
Still for that read-out and setting: the same measure for `COc1ccc(C(=O)/C=C/Nc2ccccn2)cc1`: 96.4% (active).

System in a further test: not listed separately
The test is described as follows: HIF-2a driven luciferase blockers, single dose – luminescence, 786-0 RCC cells, confirmation (AID 651580;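 active means mean inhibition across four replicates of at least 40 percent at the single tested concentration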). The note with it: HIF-2a luciferase reporter luminescence, overnight, at 18.8 µM, stronger effect = higher value.
As to `C=CCn1c(C)cc(C2=NNC(=NCC)SC2)c1C`, the inhibition is 98.7% (active).
For `O=C(CN1C(=O)c2ccccc2S1(=O)=O)N1CCc2ccccc21`, the inhibition was 94.3% (active).
Same read-out and setting: the same measure for `COc1ccc(C(=O)/C=C/Nc2ccccn2)cc1`: 80.7% (active).

System in another test: not listed separately
Briefly: HIF-1a luciferase reporter signal reduction – MiaPaCa-2 cells, single concentration, counter-screen for HIF-2a inhibitor project, confirmation (AID 651589;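 active means mean inhibition of the reporter signal across four replicates at the single tested dose of 50% or more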). The note with it: MiaPaCa-2 HIF-1a luciferase reporter, desferoxamine, overnight; at 18.8 µM; stronger effect = higher value. (A reporter such as luciferase makes a cellular process visible.)
`C=CCn1c(C)cc(C2=NNC(=NCC)SC2)c1C`: the inhibition is 104% (active).
Same read-out and setting: the same measure for `O=C(CN1C(=O)c2ccccc2S1(=O)=O)N1CCc2ccccc21`: 96% (active); for `COc1ccc(C(=O)/C=C/Nc2ccccn2)cc1`: 79.7% (active).

A further test concerns the target Tumor necrosis factor receptor superfamily member 10B (Homo sapiens) (UniProt O14763). The test is described as follows: viability loss of caspase-8 NB7 cells with TRAIL – with/without TRAIL, luminescence panel, confirmation (AID 651596; in the data active means activity above about 50%). The note with it: NB7 neuroblastoma + caspase-8, TRAIL sensitization, NB7 Caspase-8, with TRAIL, mean of runs, at 10 µM, stronger effect = higher value.
Consider `C=CCn1c(C)cc(C2=NNC(=NCC)SC2)c1C`, for which the activity was 93.8%.
Still for that read-out and setting: with `O=C(O)c1ccc(N/N=C/c2cn(-c3ccccc3)nc2-c2cccs2)cc1` the figure was 77.9%; with `COc1ccc(C(=O)/C=C/Nc2ccccn2)cc1`, 81.4%.

System in a further test: not listed separately
Described as above. The note with it: NB7 neuroblastoma + caspase-8, without TRAIL, NB7 Caspase-8, without TRAIL, mean of runs, at 10 µM.
Take `C=CCn1c(C)cc(C2=NNC(=NCC)SC2)c1C`: the activity stood at 90.7%.
Same read-out and setting: with `O=C(O)c1ccc(N/N=C/c2cn(-c3ccccc3)nc2-c2cccs2)cc1` the figure was 73.7%; with `COc1ccc(C(=O)/C=C/Nc2ccccn2)cc1`, 68.6%.
